# Results: PubChem BioAssay (EPA / NIEHS)
# Calls of active or inactive are those of the source. The calls were made as follows: active = hit-call score of the fitted dose curve at least 0.9, where 1 is the maximum; inactive = score below 0.9.
# What was measured:
# [1] = APR_HepG2_CellCycleArrest_24hr: Apredica 24-hour HepG2 Assay for Cell Cycle Arrest (AID 2282905); details: imaging, actives raise or lower the signal;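 also: cell cycle arrest scored as ratio of 2N to 4N nuclear DNA content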
# Summary of the method: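 HepG2 cells were exposed to compounds at 0.39–200 uM (ten concentrations, duplicate) in 0.5% v/v DMSO for 24 hr. After formaldehyde fixation and Triton permeabilization, Hoechst 33342-stained nuclei were imaged at 20x; DNA content was quantified, with bidirectional fitting against DMSO.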
# [2] = APR_HepG2_NuclearSize_24hr: Apredica 24-hour HepG2 Assay for Nuclear Size (AID 2282907); details: high-content imaging, actives raise or lower the signal
# Summary of the method: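 HepG2 human liver cells were exposed for 24 hr to compounds at 0.39–200 uM (ten concentrations, duplicate) in 0.5% v/v DMSO. They were then formaldehyde-fixed, Triton-permeabilized and Hoechst 33342-stained, and nuclear diameter was imaged at 20x. Bidirectional fits were made against DMSO.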
# [3] = APR_HepG2_CellLoss_24hr: Apredica 24-hour HepG2 Assay for Cell Loss (AID 2282908); details: high-content imaging;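 as to AC50: fit in both directions so a hit may be cell loss or gain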
# Summary of the method: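 Compounds were tested at 0.39–200 uM in duplicate with 0.5% v/v DMSO final. Cells were then fixed in 3.7% formaldehyde, Hoechst 33342 nuclei were imaged at 20x by HCS, and cell number was fitted bidirectionally against DMSO.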
# [4] = APR_HepG2_MicrotubuleCSK_24hr: Apredica 24-hour HepG2 Assay for Microtubule CSK Stabilty (AID 2282909); details: HepG2 microtubule cytoskeleton imaging, actives raise or lower the signal
# Summary of the method: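 HepG2 cells exposed 24 h to compounds at 0.39–200 uM (duplicate, 0.5% v/v DMSO final), then fixed, permeabilized and immunostained for alpha-tubulin with Hoechst 33342. Cytoskeleton imaged at 20x; bidirectional fit versus DMSO baseline.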
# [5] = APR_HepG2_MitoticArrest_24hr: Apredica 24-hour HepG2 Assay for Mitotic Arrest (AID 2282910); details: high-content imaging, actives raise or lower the signal
# Summary of the method: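 HepG2 cells, 24 h exposure at 0.39-200 uM (10 concentrations, duplicate, 0.5% DMSO). Fixed, stained for phospho-histone H3 with Hoechst; imaged by high-content microscopy, bidirectional fit versus DMSO.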
# [6] = APR_HepG2_MitoMembPot_24hr: Apredica 24-hour HepG2 Assay for Mitochondrial Membrane Potential (AID 2282911); details: imaging, actives raise or lower the signal
# Summary of the method: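 Cells are dosed for 24 hr across 0.39 to 200 uM with solvent held at 0.5% DMSO. They are then stained with 250 nM MitoTracker Red CMXRos for 30 min, fixed in 3.7% formaldehyde and imaged.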
# [7] = APR_HepG2_MitoMass_24hr: Apredica 24-hour HepG2 Assay for Mitochondrial Mass (AID 2282912); details: high-content imaging, actives raise or lower the signal
# Summary of the method: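 Human HepG2 liver cells were exposed for 24 hr to compounds at 0.39–200 uM (duplicates, 0.5% v/v DMSO final). They were stained live with 250 nM MitoTracker Red CMXRos for 30 min, fixed in 3.7% formaldehyde, and imaged by HCS fluorescence; signals were fitted bidirectionally against DMSO.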
# [8] = APR_HepG2_CellCycleArrest_72hr: Apredica 72-hour HepG2 Assay for Cell Cycle Arrest (AID 2282914); details: high-content imaging, actives raise or lower the signal
# Summary of the method: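 Read-out is Hoechst-stained nuclear DNA content measured by automated fluorescence imaging (20x, six images per well), fitted in both directions relative to DMSO. Human HepG2 liver cells received 0.39–200 uM compound for 72 hr at 0.5% v/v DMSO.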
# [9] = APR_HepG2_p53Act_24hr: Apredica 24-hour HepG2 Assay for p53 Activation (AID 2282913); details: high-content imaging, actives raise or lower the signal;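 also: p53 protein immunofluorescence averaged per cell in HepG2 with Hoechst nuclei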
# Summary of the method: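 Human HepG2 liver cells; 24 hr cpd treatment, 0.39–200 uM, 0.5% DMSO final. Fixed in 3.7% formaldehyde, permeabilized with 0.5% Triton X-100, stained with anti-p53/Cy5 plus Hoechst 33342. Six images per well at 20x; gain or loss vs DMSO.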
SMILES,outcome [1],outcome [2],outcome [3],outcome [4],outcome [5],outcome [6],outcome [7],outcome [8],AC50 [2],AC50 [5],AC50 [7],AC50 [3],AC50 [4],AC50 [6],AC50 [8],outcome [9]
COc1ccc([N+](=O)[O-])cc1N,inactive,inactive,inactive,inactive,inactive,inactive,inactive,inactive,,,,,,,,
O=C(/C=C/c1ccc(O)cc1)CC(=O)/C=C/c1ccc(O)cc1,inactive,,inactive,inactive,,inactive,,inactive,68.6 µM (active),24.6 µM (active),61 µM (active),,,,,
C[C@@H]1C[C@H]2[C@@H]3CCC4=CC(=O)C=C[C@]4(C)[C@@]3(F)[C@@H](O)C[C@]2(C)[C@@]1(O)C(=O)COP(=O)(O)O,inactive,,,,,,,,9.81 µM (active),1.76 µM (active),2.64 µM (active),15.4 µM (active),94 µM (active),37.7 µM (active),94 µM (active),
CCCCOCCO,inactive,inactive,inactive,inactive,inactive,inactive,inactive,inactive,,,,,,,,
O=[N+]([O-])c1ccc(O)cc1,inactive,inactive,inactive,inactive,inactive,inactive,inactive,inactive,,,,,,,,
C=C(C)C(=O)OCCC(F)(F)C(F)(F)C(F)(F)C(F)(F)C(F)(F)C(F)(F)F,inactive,inactive,inactive,inactive,inactive,inactive,inactive,inactive,,,,,,,,
CN(C)C=O,inactive,inactive,inactive,inactive,inactive,inactive,inactive,inactive,,,,,,,,
CC[C@H](c1ccc(O)cc1)[C@@H](CC)c1ccc(O)cc1,inactive,inactive,inactive,inactive,inactive,,inactive,inactive,,,,,,0.0485 µM (active),,inactive
CCCCCCCC(=O)O,inactive,inactive,inactive,inactive,inactive,,inactive,inactive,,,,,,0.0327 µM (active),,
CC(C)(C)c1cccc(C(C)(C)C)c1O,inactive,inactive,,inactive,inactive,,,,,,96.1 µM (active),111 µM (active),,110 µM (active),112 µM (active),
CC#C[C@]1(O)CC[C@H]2[C@@H]3CCC4=CC(=O)CCC4=C3[C@@H](c3ccc(N(C)C)cc3)C[C@@]21C,inactive,inactive,inactive,inactive,inactive,inactive,inactive,inactive,,,,,,,,inactive
CCCCCCCCOC(=O)CCCCCCCCC(=O)OCCCCCCCC,inactive,inactive,inactive,inactive,inactive,inactive,inactive,inactive,,,,,,,,
CN1CCN(c2ccccc2/C=C2\SCCN(c3ccc(Cl)c(Cl)c3)C2=O)CC1,inactive,,,,,,inactive,inactive,11.2 µM (active),7.46 µM (active),,24 µM (active),80.7 µM (active),53.6 µM (active),,
CC[C@H](C)[C@@H](C(=O)O)n1sc2ccccc2c1=O,inactive,inactive,inactive,inactive,inactive,,inactive,inactive,,,,,,100 µM (active),,inactive
c1ccc2c(c1)Cc1ccccc1-2,inactive,inactive,inactive,inactive,inactive,inactive,inactive,inactive,,,,,,,,
ClC1=C(Cl)C(Cl)(Cl)C(Cl)=C1Cl,inactive,inactive,inactive,inactive,inactive,inactive,inactive,inactive,,,,,,,,inactive
CC(O)CO (stereo unspecified),inactive,inactive,inactive,inactive,inactive,inactive,inactive,inactive,,,,,,,,inactive
